Measurements published in PubChem BioAssay AID1508600 (Functional Genomics Laboratory (NCATS/FGL), 2020).
Among all 53,000 sequences or so, about 3,700 (7%) were called active. Shown is part of a subset that was picked to be rich in actives. A number with no mark means an inactive call.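 How the source made its calls: active means gene knockdowns whose robust z-score for IL-1 alpha signal is at least 2 or at most -2, so actives lie on both sides; inactive means the rest.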

experiment: Components of the Cytosolic LPS Sensing Pathway: Gene Identification via Genome-wide siRNA Screen; settings: RAW264.7 macrophages, IL-1a HTRF, actives lie on both sides, screened at 100 nM (by protocol), cells primed 5 h with Pam3CSK4 first;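 further: robust z of the log signal after scaling to non-targeting control siRNA wells of the plate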
In short: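 RAW264.7; siRNA 100 nM final, RNAiMAX, 48h 37 degrees C; Pam3CSK4 5 h; LipidA + TransIT-TKO 24 h; IL-1a HTRF; CellTiter-Glo viability; robust z vs negative-control median.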

| Sequence | z-score |
| --- | --- |
| GGCGGCCUUAGUAGAUAUCTT against Acsl4 | 0.677 |
| CGGCGGUGUGUUGUUUUAGTT against Hmces | 0.36 |
| GGCCUGUAAAAACUAUUGGTT against Mcpt4 | 0.122 |
| GGCAAAACAUGCUUGGACCTT against Zfp687 | 2.31 (active) |
| CGGAUACAAUUUCUGACCGTT against Zdhhc23 | -0.163 |
| GCGGGUUAACUUGUUUGGUTT against Zcwpw1 | 0.525 |
| CCUCAAUUGCAUGUGACCUTT against Itgb1bp1 | -2.32 (active) |
| GCGAGUUUUUGGAUGGUAGTT against Slc4a3 | 0.243 |
| GGAGAGUCCAUACCAGAACTT against C1qa | 0.0536 |
| GGAGAGAGGGAAAAAAGAATT against Sox4 | -0.317 |
| GGACAAGUGUCAGAUAUCATT against Asah2 | -2.02 (active) |
| GGAGUUCAAUCCAACAAAATT against Atxn2l | -1.4 |
| GGACUCACAGUUAAAAGUATT against Gtse1 | 1.2 |
| GGUGCAUUUUGUCUAUGAUTT against Lamp5 | -2.04 (active) |
| GCUCAUUGCACUUGCCAAGTT against Tcea2 | -0.0377 |
| GGAAGAAUGUGAUGACUCATT against Zfp11 | -0.471 |
| GCCUGAUUCAGAGUAUAAATT against Col14a1 | -1.24 |
| GCAUUGACAAGAUAUCUAATT against Abhd17c | 1.74 |
| CCGGAGUGACCAUAUUCGUTT against Fgr | -0.446 |
| CCAGAGUCUUUGGUAAUGCTT against Krtap3-3 | 1.07 |
| GGAUCCAUUUUGAGGAUUUTT against Vipr1 | -0.056 |
| GCGAAGAGAUGCUAACUAUTT against Dhx8 | -2.86 (active) |

| Sequence | z-score |
| --- | --- |
| GGUAUUUCGAAACCUCCGUTT against H2-Q10 | 2.01 (active) |
| GGUUGUUCACUAGGUCACUTT against Creg2 | 0.591 |
| GGUUGCAUCACAGCGUAUATT against Phlpp1 | 0.759 |
| GGAGCACUUGUGGAUCAAUTT against Efhd1 | 1.03 |
| CCCAGCUUUCAUCCUUUGUTT against Emc7 | 0.237 |
| CCUCAGAACAAAUGAAAAUTT against Nlk | -0.62 |
| GCUUUGAGAGGUGUUGAUATT against Gm6116 | -0.864 |
| GGAUGUGUCAGAAAAGUUATT against Lars2 | 0.641 |
| GGAUGUCUACUGGAAUGUUTT against Pigv | -1.16 |
| GGAGAUGGCCACCUAUUUGTT against Csnk1g2 | -0.325 |
| GGUGAUUCACAUACUUUAUTT against Vps54 | 0.612 |
| GCGUGAUCAUUGAUGUGGATT against Slc5a7 | 0.364 |
| CCACCUAUCAGGAUUCAACTT against Sf3b6 | -3.37 (active) |
| GGAAAAGAUGCCUGUAUUUTT against Sgcd | -0.422 |
| GGCAACAAUGGUUGUCUUGTT against Ctsr | 0.515 |
| GCCAUUUGAAGUGUUUAAATT against Kctd12 | -0.103 |
| CCAUCAGGACUCGUGAAUGTT against Fign | -2.09 (active) |
| GGCAGCAGUUAUUGUGGAUTT against Ly6a | 0.693 |
| CCAUGUUCGGACGUGGUCUTT against Shkbp1 | -1.17 |
| GGUCACAGACAUUCCCGAATT against Atad2 | -2.89 (active) |
| GGCAUCUCUGAGUUACAUUTT against Snu13 | 0.695 |
| CGGGCUACCAUUAUGGUGATT against Atp6ap2 | 0.382 |

| Sequence | z-score |
| --- | --- |
| CGCAGAGUUAAUUUCUUGUTT against Rchy1 | 0.995 |
| GGUUUUGAAAAAGCAUCAATT against Myoz2 | -0.365 |
| GGAUGGAUGUUUGCAUAAATT against Msx2 | 5.06 (active) |
| GGUUCAUAAUGCCUUCAAGTT against Olfr1449 | 0.719 |
| GGGCCAUAAGAUCUGUACUTT against Ccl24 | 0.472 |
| CCAUUAACUCUUUGAGUAUTT against Omg | 0.321 |
| GCAUCAGAGGGAUUUCACUTT against Slc35d3 | -2.68 (active) |
| CCUACAGUGACCUUUCCCGTT against Apcs | -1.22 |
| CGACUAUAGACUCUUGAAUTT against 1810037I17Rik | 0.573 |
| GGAGUUCGACAUUAGCGGATT against Ehf | 0.0965 |
| GGAGAAUUUGGAAAGUGAGTT against Rnf150 | 0.0696 |
| GGACAGAGCAUCACAGAAGTT against Tmem154 | -2.33 (active) |
| GCUCACAGCAGCAUUUUACTT against 1700034H15Rik | -2.48 (active) |
| GGCUAGCAUUAGCCACAGATT against Enpp3 | -2.33 (active) |
| GGAAUUAAGAAGACAAUUCTT against Emc2 | -1.22 |
| GGAUGUAAGGCCUUUUUUATT against Esr2 | 0.676 |
| GCGAGUUUAAUGUUUAUGCTT against Pdgfra | -1.29 |
| GGCUGAGGAGUGGUACUUUTT against Src | -1.13 |
| GGUCAAACUGAAGAAGGAGTT against Slc7a7 | -1.24 |
| CGACAAGAAAACAUACUAGTT against Gins4 | 2.28 (active) |
| GGCUGUAGUUGGCUAACACTT against Slc25a28 | -0.103 |
| GCUCUGUGAGCGAAAGUUCTT against Synpo2 | 1.72 |

| Sequence | z-score |
| --- | --- |
| GCCGUACCAUGUAAUGCCATT against Naa60 | -2.05 (active) |
| CCUCAAUUAUACCAAGAUUTT against Mapre3 | -1.28 |
| GGAAGAUAUUGGUAAAAACTT against Uba1y | 0.584 |
| GGCUGAGAAUGCAAGAAUGTT against Krt32 | -0.446 |
| GGAGCUUGAAAUUGUCAUUTT against Magoh | -3.51 (active) |
| GGAAGAAAUUCCUAAUGAATT against Igsf11 | -1.01 |
| GGAGAAUGGUUCAUAUCUGTT against Trmt44 | -0.849 |
| GGAGUUUGGAAUAAAAAGGTT against Flt3 | -0.173 |
| GGAAACCUGAUUAUCAUCATT against Olfr791 | -0.337 |
| GGGAGAGCUGGCUAAAUGATT against Sptbn4 | -0.956 |
| GGAAGCAAUGAUCAAUUAUTT against Ppp2r3c | 0.752 |
| GCAUUCGUUCGGCACGUGUTT against Bcl2l14 | -0.0672 |
| GUGUUUUACCAUUGGACAUTT against Klra20 | 1.58 |
| GGAUCUCGAGUCUCAUCUCTT against Ccdc166 | 0.851 |
| GCAUCUUAACACAUGUAAATT against Zfp369 | -0.834 |
| GCGGAGGAGUUUUCUUCGATT against Susd4 | 0.93 |
| CCCUGUAACCAAUAAGAAGTT against Snrpa1 | -0.401 |
| GGAUCAGGAAGUAAACUUCTT against S100a6 | 2.57 (active) |
| GUGGCUGACAAGUUUAUCATT against Cyp2c66 | -0.132 |
| GCUGGAUUAUUUGAGAGUCTT against Trim62 | 2.17 (active) |
| GGACAAUGUUGAAUCCUGUTT against Rrp15 | -0.155 |
| GGCCUUGAAGGAGUAUGAGTT against Atp2a3 | -2.62 (active) |

| Sequence | z-score |
| --- | --- |
| GGCCAUUUCUAUGAAAUUATT against Olfr1016 | -2 (active) |
| GGGCAACCCACAAUAAAAATT against B9d1 | -1.66 |
| GCCAGUCCUGAUAGCAUCATT against Rhox6 | -3.2 (active) |
| GGACUUUCUGAGUAAGAAUTT against Coa8 | -0.873 |
| GGGAAGAAGACUGACAAGCTT against Lars | 2.03 (active) |
| GGUCUUCUCCAAGAUCUUCTT against Cyp26b1 | 1.03 |
| CCAUUGAAAUUUCCAUCUGTT against Baalc | 0.115 |
| GGAUUACAGAAGCCCACACTT against Plekhn1 | -0.719 |
| GGCUGUAUACCAAUAAAAATT against B4galt6 | -0.855 |
| CGCAGACAGAGACAACCUGTT against Casp6 | -0.73 |
| GGUCAUCGGGAGGUUUGAATT against Nfkbil1 | -0.0141 |
| GCCAAUAAGAACAACGAUGTT against Des | 0.732 |
| GGAAGCACAUAGAAGCCAATT against Defb11 | -0.504 |
| GGACAGCGACAAGAUUCCGTT against Sox4 | -0.714 |
| GGGUUUGACAGAGAGAAGATT against Atp5g2 | -0.581 |
| CGCGGCAUAAACAUGUAAATT against Gatc | -1.07 |
| CCUAAAAGUGCCUUACUAATT against Ftdc2 | 0.679 |
| GGGAUCUGGAUGAGGUCAATT against Tcf7l1 | 3.02 (active) |
| CCAUCUAACCCUAUAUUAGTT against G6pdx | -1.21 |
| CCCUAAGUAUAGGAUCGGATT against Macroh2a1 | -1.07 |
